For 38 molecules, outcome and AC50 results are on record in PubChem BioAssay (EPA / NIEHS).

The AC50 is the concentration giving half of the maximal activity seen.

Where “and” joins values, the source holds several entries; their conditions need not be identical. Identical values can stand only once. The source holds several records for some structures; these can differ, active in one and inactive in another. Calls of active or inactive are those of the source. The calls were made as follows: active = hit-call score of the fitted dose curve at least 0.9, where 1 is the maximum; inactive = score below 0.9.

Read-out in the test: Matrix Metallopeptidase 1 (MMP1), MMP1 (gene 4312)
Kind of test: BSK_BF4T_MMP1: BioMAP Diversity Plus: BF4T Assay for Matrix Metallopeptidase 1 (MMP1) Biomarker Activity (AID 2284270). As to conditions: primary human bronchial epithelial cells with fibroblasts. Here is the method: BSK_BF4T is a cell-based, multiplexed-readout assay that uses bronchial epithelial cells and dermal fibroblasts, a human vascular primary cell, with measurements taken at 24 hours after chemical dosing in a microplate: 96-well plate.BSK_BF4T_MMP1 is an assay component measured in the BSK_BF4T assay. It measures MMP-1 antibody related to regulation of gene expression using ELISA technology.Data from the assay component BSK_BF4T_MMP1 was analyzed at the endpoint, BSK_BF4T_MMP1, in the positive analysis fitting direction relative to DMSO as the negative control and baseline of activity. Using a type of binding reporter, gain or loss-of-signal activity can be used to understand protein changes. To generalize the intended target to other relatable targets, this assay endpoint is annotated to the 'protease' intended target family, where the subfamily is 'matrix metalloproteinase'.
The levels of cell surface (or secreted, indicated by the prefix "s") biomarker endpoints were measured by ELISA. Overt cytotoxicity to cells in confluent adherent cultures (all systems other than the BT system) was assessed by measuring total protein levels using sulforhodamine B (SRB) staining in parallel cultures at the time of biomarker measurements, indicated as SRB endpoints. For proliferation assays for adherent cell types, individual cell types are cultured at sub-confluence and relative cell numbers quantified by SRB staining at time points optimized for each system (48 h: 3C and CASM3C systems; 72 h: BT and HDF3CGF systems; 96 h: SAg system). SRB was performed by staining cells with 0.1% SRB after fixation with 10% TCA and reading wells at 560 nm.Viability and proliferation of PBMC (T cells) was quantified by Alamar Blue reduction for the SAg and BT systems. For PBMC viability (referred to as PBMC Cytotoxicity within the assay endpoint names), cells were plated (75,000/well in a 96-well plate) and then chemical samples added for 1 h before addition of activators, SEB and TSST-1 (20 ng/mL final concentration each). Cells were incubated for 90 h. Then, Alamar Blue (20 uL/well) (Invitrogen, Cat DAL1100) was added for 6 h, and the plates were read with a fluorescence microplate reader at 546/580 nm (excitation/emission). For PBMC proliferation, cells were plated and activated as above but incubated for only 16 h prior to addition of Alamar Blue. Plates were read after 6 h.
Consider `O=S(=O)(OCC(F)(F)F)C(F)(F)C(F)(F)C(F)(F)C(F)(F)F`, for which the result was inactive.
Regarding `OCCCC(F)(F)C(F)(F)C(F)(F)C(F)(F)C(F)(F)C(F)(F)C(F)(F)C(F)(F)F`, the half-maximal activity concentration (AC50) was 49 µM (active) and 45.1 µM (active).
For the molecule `O=S(=O)(O)CCC(F)(F)C(F)(F)C(F)(F)C(F)(F)C(F)(F)C(F)(F)C(F)(F)C(F)(F)F`, the outcome was inactive.
Still for that read-out and setting: the value for `O=C(F)C1(F)C(F)(F)C(F)(F)C(F)(F)C(F)(F)C1(F)F` was “inactive”; that for `NC(=O)C(F)(F)C(F)(F)C(F)(F)C(F)(F)C(N)=O` was “inactive”.
Regarding `C=CC(=O)OCC(F)(F)C(F)(F)C(F)(F)COC(=O)C=C`, the outcome was inactive and the AC50 is 50.2 µM (active).
In the case of `NC(=O)C(F)(F)C(F)(F)C(F)(F)F`, the result was inactive.
Still for that read-out and setting: in the case of `NCC(F)(F)C(F)(F)C(F)(F)C(F)(F)C(F)(F)C(F)(F)C(F)(F)C(F)(F)F` it was “inactive”; in that of `C=CC(=O)OCCC(F)(F)C(F)(F)C(F)(F)C(F)(F)F`, “inactive”.
On the same count and under the same terms, in the case of `O=C(Cl)C(F)(F)C(F)(F)C(F)(F)C(F)(F)C(F)(F)C(F)(F)F` it was “inactive”.
Take `O=C(O)CCC(F)(F)C(F)(F)C(F)(F)C(F)(F)C(F)(F)C(F)(F)C(F)(F)F`: the outcome was inactive.
Still for that read-out and setting: the value for `O=S(=O)(Cl)C(F)(F)C(F)(F)C(F)(F)C(F)(F)C(F)(F)C(F)(F)C(F)(F)C(F)(F)F` was “inactive”; that for `NS(=O)(=O)C(F)(F)C(F)(F)C(F)(F)C(F)(F)C(F)(F)C(F)(F)F` was “inactive”; that for `CNS(=O)(=O)C(F)(F)C(F)(F)C(F)(F)C(F)(F)C(F)(F)C(F)(F)C(F)(F)C(F)(F)F` was “inactive”.
Take `CCN(CCO)S(=O)(=O)C(F)(F)C(F)(F)C(F)(F)C(F)(F)C(F)(F)C(F)(F)C(F)(F)C(F)(F)F`: the outcome was inactive.
On the same count and under the same terms, the value for `O=C(O)C(F)(F)OC(F)(F)C(F)(F)OC(F)(F)C(F)(F)OC(F)(F)F` was “inactive”.
As for `O=C(Cl)C(F)(F)C(F)(F)C(F)(F)C(F)(F)C(F)(F)C(F)(F)C(F)(F)F`, the AC50 is 19.9 µM (active) and the outcome was inactive.
Turning to `OCC(O)CC(F)(F)C(F)(F)C(F)(F)C(F)(F)C(F)(F)C(F)(F)C(F)(F)C(F)(F)F` (stereo not given), the result was inactive.
Still for that read-out and setting: the value for `C[Si](Cl)(Cl)CCC(F)(F)C(F)(F)C(F)(F)C(F)(F)C(F)(F)C(F)(F)F` was “inactive”; that for `OCC(F)(F)C(F)(F)C(F)(F)CO` was “inactive”.
Same read-out and setting: in the case of `COC(F)(C(F)F)C(F)(F)F` (stereo not given) it was “inactive”.
The same measure, in the same setting: the value for `OC(O)C(F)(F)C(F)(F)F` was “inactive”.
As for `FC(F)(F)C(F)(F)C(F)(F)C(F)(F)C(F)(F)C(F)(F)C(F)(F)CCI`, the result was inactive.
Take `OCC(O)CC(F)(F)C(F)(F)C(F)(F)C(F)(F)F` (stereo not given): the outcome was inactive.
For the molecule `C=C(C)C(=O)OCC(F)(F)C(F)(F)C(F)(F)C(F)F`, the outcome was inactive.
The same measure, in the same setting: the value for `OCC(F)(F)C(F)(F)C(F)(F)C(F)(F)C(F)(F)C(F)(F)C(F)(F)C(F)(F)CO` was “inactive”; that for `NC(O)(C(F)(F)F)C(F)(F)F` was “inactive”.
On to `O=C(O)C(F)(F)C(F)(F)C(F)(F)OC(F)(C(F)(F)F)C(F)(F)F`, for which the outcome was inactive.
Same read-out and setting: in the case of `FC(F)(F)C(F)(F)C(F)(F)C(F)(F)C(F)(F)C(F)(F)CC[Si](Cl)(Cl)Cl` it was “inactive”; in that of `CN(C(=O)C(F)(F)C(F)(F)C(F)(F)F)[Si](C)(C)C`, “inactive”.
Regarding `NC(=O)C(F)(F)C(F)(F)C(F)(F)C(F)F`, the outcome was inactive.
On the same count and under the same terms, in the case of `NC(=O)C(F)(F)C(F)(F)C(F)(F)C(F)(F)C(F)(F)C(F)(F)C(F)(F)F` it was “inactive”; in that of `OCC(F)(F)C(F)(F)C(F)(F)C(F)(F)C(F)(F)C(F)(F)CO`, “inactive”.
With `CO[Si](C)(CCC(F)(F)C(F)(F)C(F)(F)C(F)(F)C(F)(F)C(F)(F)F)OC`, the result was inactive.
Still for that read-out and setting: the value for `O=C(O)C(F)(F)C(F)(F)C(F)(F)OC(F)(F)F` was “inactive”; that for `C=CC(=O)OCC(F)(F)C(F)(F)C(F)(F)C(F)(F)C(F)(F)C(F)(F)C(F)(F)C(F)F` was “inactive”.
Same read-out and setting: the value for `FC(F)(F)C(F)(F)C(F)(F)CC1CO1` (stereo not given) was “inactive”; that for `O=S(=O)(O)CCC(F)(F)C(F)(F)C(F)(F)C(F)(F)F` was “inactive”.
